Data published in PubChem BioAssay AID1117319 (Southern Research Institute, 2015).
Values joined by “and” are separate entries in the source; they are usually repeats but may differ in a detail not shown here. Equal entries are not always repeated. Among all 260,000 compounds or so, about 1,500 (0.58%) were called active. Roughly 5% stayed inconclusive and do not appear here.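 How the source made its calls: active means inhibition above a set limit at one or more doses, reproduced on every date tested; inconclusive means results disagree between test dates, or hit never tested in dose response; inactive means the rest.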 The list is a sample of the results. Entries with a potency or affinity are not part of this list.

biological target: Virion infectivity factor (Human immunodeficiency virus type 1 group M subtype B (isolate BH10)) + Virion infectivity factor (Human immunodeficiency virus type 1 group M subtype B (isolate BRU/LAI)) + Virion infectivity factor (Human immunodeficiency virus type 1 group M subtype B (isolate PCV12)) + Virion infectivity factor (Human immunodeficiency virus type 1 group M subtype B (isolate HXB2)) + DNA dC->dU-editing enzyme APOBEC-3G (Homo sapiens) (UniProt P69720+P69721+P69722+P69723+Q9HC16); experiment: HIV-1 Vif–A3G interaction blockers – biochemical, TR-FRET, GST-Vif 1-94, biotin-A3G peptide, dose response retest, primary screen (AID 1117319); conditions: TR-FRET GST-Vif / biotin-A3G peptide binding; stronger effect = higher value;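 further: Vif residues 1-94 fused to GST binding biotinylated APOBEC3G peptide 110-148; 0% = full assay without inhibitor and 100% = GST in place of GST-Vif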

inhibition, inactive:
Oc1ccc(NCc2ccc(OCc3ccccc3)cc2)cc1 17.4%
O=[N+]([O-])c1ccc(COc2cccc(CNc3ccc(Br)cc3)c2)cc1 2.31%
CN(C)S(=O)(=O)c1ccc(N2CCCC2)c(C(=O)Nc2nc3c(ccc4ccccc43)s2)c1 -35.6%
O=C(NCc1nnnn1-c1ccc(F)c(F)c1)C(=O)c1c[nH]c2ccccc12 11.1%
Cc1cccc(N2CCN(C3=NC(=O)C(Cc4ccccc4)S3)CC2)c1 (stereo not drawn) 14.4%
O=C1C=Cc2ccccc2/C1=C/c1[nH]c(=O)[nH]c1O -10.7%
CCN1C(=C2C(=O)c3ccccc3C2=O)C=Cc2ccccc21 26.5%
O=C1CC(NS(=O)(=O)c2cccnc2)CN1c1ccc(F)cc1 (stereo not drawn) -4.88%
N#Cc1ccccc1Sc1ccccc1C(=O)Nc1ccc(Br)cc1 5.46%
Fc1ccccc1/C=C1\CCCC2=C1Nc1nnnn1C2c1ccccc1F (stereo not drawn) 15.4%
C(=C1/CCCC2=C1Nc1ncnn1C2c1ccccc1)/c1ccccc1 (stereo not drawn) 0.53%
CC1CCC/C(=C\Nc2ccccc2C(=O)O)C1=O (stereo not drawn) 5.74%
Cc1cc(C(=O)O)ccc1N/C=C1\CCCC(C)C1=O (stereo not drawn) 10.9%
CC1CCC/C(=C\Nc2ccc(C(=O)O)cc2)C1=O (stereo not drawn) 4.93%
CCOC(=O)c1ccc(N/C=C2/CCCC(C)C2=O)cc1 (stereo not drawn) 1.6%
Cc1ccc(C(=O)NCCc2csc(-c3cccnc3)n2)cc1 3.26%
O=C(CCC(=O)NNC(=O)c1ccc([N+](=O)[O-])cc1)NCc1ccccc1 6.94%
O=C(NCCO)c1cc2ccccc2cc1O 2.23% and 6.09%
COC1=CC(=O)C(OC)=C(OC)C1=O 5.9%
CCCCCCCCSC1=CC(=O)C(OC)=C(OC)C1=O 31.4%
CSCCC(NC(=O)c1ccco1)C(=O)NCCc1ccc(Cl)cc1 (stereo not drawn) -15.8%
CC(=O)c1ccccc1NS(=O)(=O)c1ccccc1Cl -6.08%
COC(=O)COc1ccc2c(c1)O/C(=C\c1ccco1)C2=O 24%
CCN(CC)C(=O)Oc1ccc2c(c1)O/C(=C\c1ccco1)C2=O 12.6%
CC(C)Nc1nc2cccnc2s1 -0.88%
O=C(Nc1ccc(NC(=O)c2cccs2)cc1)c1ccc2c(c1)OCCO2 3.57%
COc1ccc(N2CCN(C(=O)CCc3c[nH]c4ccccc34)CC2)cc1 3.01%
O=C(CCc1c[nH]c2ccccc12)N1CCN(c2ccc(F)cc2)CC1 -3.01%
O=C(/C=C/c1ccccc1Cl)N(Cc1ccc(Cl)cc1)C1CCS(=O)(=O)C1 (stereo not drawn) 23.6%
CCC(C)c1ccccc1NC(=O)c1cccnc1 (stereo not drawn) -3.72%
Cc1cc(Cl)c(S(=O)(=O)N2CCCC2)cc1OCC(=O)NC1CCCCC1 -1.25%
Cc1cc(Cl)c(S(=O)(=O)NC2CCCC2)cc1OCC(=O)NC1CCCCC1 -2.05%
CC(=O)c1cccc(N(CC(=O)Nc2ccc(F)cc2F)S(C)(=O)=O)c1 7.3%
O=C(NNc1cccc(Cl)n1)Nc1cccc(C(F)(F)F)c1 2.4%
Cc1cc(C)cc(NC(=O)CSc2nnc(-c3ccccc3C)o2)c1 27.4%
COc1cc(NC(=O)c2cccc(Cl)c2)ccc1NC(=O)c1cccs1 2.27%
Cc1ccsc1C(=O)C1CCCN(Cc2cn(C)nc2-c2ccccc2)C1 (stereo not drawn) -6.7%
Cc1cc(C)c(C#N)c(Oc2ccc(F)cc2)n1 18.6%
Cc1cc(C)c(C#N)c(Oc2ccc(O)cc2)n1 0.3%
O=C1c2ccc([N+](=O)[O-])cc2C(=O)N1CNc1ccccn1 3.96%
N#CCCN(Cc1ccccc1)C(=O)c1nccnc1C(=O)O -11%
O=C(N/N=C/c1cn(Cc2ccccc2)c2ccccc12)c1cccnc1 -5.6%
O=C(N/N=C/c1cn(Cc2ccccc2)c2ccccc12)c1ccncc1 8.92%
Cc1ccc(S(=O)(=O)Cc2c(C)noc2C)cc1 3.86%
O=C(/C=C/c1ccc(O)cc1)c1ccc(O)cc1O 9.02%
O=CN/C=C/c1cccc(O)c1 -10.2%
Cc1cc(C)c(S(=O)(=O)N2CCCCC2)c(C)c1N(C)S(=O)(=O)c1ccccc1 -2.38%
Cc1cc(C)c(S(=O)(=O)N2CCCCC2)cc1N(C)S(=O)(=O)c1ccc(Cl)cc1 17.4% and -11.3%
COc1cc(C2C(C#N)=C(N)N(N(C)C)C3=C2C(=O)CCC3)ccc1O (stereo not drawn) 3.96%
Cc1ccc(C2C(C#N)=C(N)N(c3cccnc3)C3=C2C(=O)CCC3)c(C)c1 (stereo not drawn) -5.44%
CN(C)N1C(N)=C(C#N)C(c2cccnc2)C2=C1CC(C)(C)CC2=O (stereo not drawn) -8.23%
CN(C)N1C(N)=C(C#N)C(c2ccccc2)C2=C1CCCC2=O (stereo not drawn) 9.57%
CC(C)(C)NC(=O)CSc1nc(O)cc(=O)[nH]1 6.41%
CCC1=NN(C(=O)Cc2ccc([N+](=O)[O-])cc2)C(O)(C(F)(F)F)C1 (stereo not drawn) 17.1%
CC1CN(c2ccccc2)CCN1Cc1nc(Cc2ccccc2)no1 (stereo not drawn) -4.62%
Cc1ccc(-c2csnn2)cc1 -3.52%
O=C(Nc1ccc(Cl)cc1)c1cncs1 -5.16%
COC(=O)CSC(=S)N1CCCC(C)C1 (stereo not drawn) -1.45%
COc1ccc(Nc2nc(OC)nc(OC)n2)cc1 2.78%
COc1ccc(Nc2c(C)cccc2C)cc1 -5.1%
Cc1ccccc1-n1c(-c2ccc(Cl)cc2)cnc1SCC(=O)NC1CCS(=O)(=O)C1 (stereo not drawn) -0.29%
Cc1ccc(-c2cn3c(n2)SCC3)cc1 -0.83%
Oc1ccc(-c2cn3c(n2)SCC3)cc1 1.62%
CC(=O)c1cccc(CN2CCN(Cc3ccc(C)cc3)C(CCO)C2)c1 (stereo not drawn) -2.61%
COC(=O)C(C)(C)ONC(=O)Nc1ccccc1Br 23.3%
CC1(C)Cc2c(C#N)c(N3CCN(C(=O)c4ccccc4Cl)CC3)nc(-c3ccco3)c2CS1 15%
CC1CCN(c2nc(-c3ccco3)c3c(c2C#N)CC(C)(C)OC3)CC1 27.3%
COC(=O)C1=C(C)Nc2nnnn2C1c1cc(OC)ccc1OC (stereo not drawn) -7.75%
CCCCN(CC)CCNC(=O)c1nn(-c2ccc(OC)cc2)c(=O)c2c1c1ccccc1n2C 6.38%
CCCCOc1ccccc1C1NC(=O)NC(C)=C1C(=O)OCCOCC (stereo not drawn) 2%
CCCOc1ccccc1C1NC(=O)NC(C)=C1C(=O)OCc1ccccc1 (stereo not drawn) -9.5%
CCc1nnc(NS(=O)(=O)c2ccc(NC(=S)Nc3ccc(F)cc3)cc2)s1 -0.27%
CC[n+]1c(/C=C/C=C/N(C(C)=O)c2ccccc2)sc2ccccc21 8.36%
CCN1/C(=C/C(C)=C/c2sc3ccccc3[n+]2CC)Sc2ccccc21 -17.9%
CCN(CC)CCN=C1CCCc2ccccc2N1 0.69%
O=C(Nc1cccc(S(=O)(=O)N2CCOCC2)c1)c1cc2ccccc2o1 -1.28%
CC(=O)Oc1ccc(/C=N/NS(=O)(=O)c2ccccc2)cc1 -10.3%
Cc1ccc(S(=O)(=O)c2c(N)n(Cc3ccco3)c3nc4ccccc4nc23)cc1C 5.39%
Cc1ccc(S(=O)(=O)c2c(N)n(Cc3ccco3)c3nc4ccccc4nc23)cc1 2.43%
Cc1ccn2c(/C=N/OCc3ccc(F)cc3)c(-c3ccc(Cl)cc3)nc2c1 -1.15%
CCCCN(CCCC)CC1OCc2ccccc2CO1 -2.33%
COc1ccc(-c2nn(-c3ccccc3)cc2CNC[C@H]2O[C@@H](n3cnc(C(N)=O)n3)[C@H](O)[C@@H]2O)cc1 12.8%
CCC(C)Nc1nc(C)nc2c1oc1ccccc12 (stereo not drawn) -0.82%
CC(=O)c1sc(=S)n(Cc2ccccc2)c1C -9.02%
COc1cc2c(cc1OC)C(Cc1ccc(O)cc1)NCC2 (stereo not drawn) 16.4%
COc1cc2c(cc1O)C(Cc1ccc(O)cc1)NCC2 (stereo not drawn) -2.34%
CC(Oc1ccccc1F)c1nnc(SCC(=O)NCc2ccc3c(c2)OCO3)o1 (stereo not drawn) -7.49%
COc1ccc(-n2cc(-c3ccc(Cl)cc3)[nH]c2=S)cc1 -54.3%
O=C(c1ccc(Cl)cc1)C1CCCN(Cc2cccn2-c2ccccn2)C1 (stereo not drawn) -9.46%
CCOc1cc(C(=S)N2CCOCC2)ccc1OC(=O)c1ccc(C)cc1 4.9%
N#C/C(=C(/O)COc1ccc(Cl)cc1)c1nc2ccccc2s1 5.6%
CCC(c1ccccc1)C(CC)c1cc(O)c(O)c(O)c1 (stereo not drawn) 27.3%
CNC[C@H](O)c1cccc(O)c1 -0.43%
CC(C)NCC(O)c1ccc(NS(C)(=O)=O)cc1 (stereo not drawn) 4.04%
CCC(NC(C)C)C(O)c1ccc(O)c(O)c1 (stereo not drawn) -1.98%
CC(C)NCC(O)c1cc(O)cc(O)c1 (stereo not drawn) 5.35%
COc1ccc([C@H](C)NC[C@H](O)c2ccc(O)c(NC=O)c2)cc1 26%
CN1/C(=C\C(=O)COC(=O)c2ccccc2O)C(C)(C)c2ccccc21 -8.33%
